IL1B secr inh: inhibitors of inflammasome signaling (IL-1 beta secretion). actives 4.7% (n = 360,000). THP-1 LPS/ATP IL-1B secretion, AlphaLISA, 16 h; stronger effect = lower value. activity change, % at 57.5 µM. AID 743279; in the data active = activity change below about -50%; inconclusive = mostly about -30% to -49%
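THP-1 cells pretreated 1 hr with compounds (up to 57.5 uM final), then stimulated with LPS (250 ng/mL final) plus ATP (1.25 mM final); secreted IL-1B measured by AlphaLISA after 16 hr, decreased signal indicating inhibition.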
KB-V1 cytotox: KB-V1 MDR subline cytotoxicity; KB-V1 MDR cells viability, CellTiter-Glo, 72 h; Potency, µM (doses to about 46.1 µM), usual class: cytotoxic; actives 3.4% (n = 400,000); also: potency is read from the fitted curve at half-maximal effect; nearly all actives have a fitted effect of over 60% in size
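KB-V1 MDR subline cells in DMEM (phenol-red free, 10% FBS) exposed to compounds in qHTS concentration series for 72 h at 37 degrees C. Viability read by CellTiter-Glo luminescence; concentration-effect curves fitted after normalization and correction.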
HT1080NT lethal: kills 2HG-producing HT-1080-NT fibrosarcoma cells | HT-1080-NT fibrosarcoma viability, CellTiter-Glo ATP luminescence, 48 h | Potency, µM (doses to about 46.1 µM), for inactives: at the highest dose activity, negative = less viability, hits mostly cytotoxic | actives 1.6% (n = 360,000) | AID 686970;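 also: NT is the 2HG producing partner of a matched IDH1 knockdown line; potency is read from the fitted curve at half-maximal effect; 0% = DMSO-treated cells and -100% = media-only wells without cells; nearly all actives have a fitted effect of over 55% in size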
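Luminescent CellTiter-Glo readout after 48 hours of compound exposure at 37 degrees C defined viability of HT-1080-NT cells. Activity was normalized to DMSO wells and cell-free media wells; concentration-response curves were fitted and assigned curve classes.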
KB-3-1 tox: KB-3-1 parental cell cytotoxicity | AID 1347075 | Potency, µM (top dose mostly 46.1 µM), actives largely listed as cytotoxic | KB-3-1 viability, CellTiter-Glo ATP luminescence, 72 h | actives 1.4% (n = 400,000); also: potency is read from the fitted curve at half-maximal effect; nearly all actives have a fitted effect of over 60% in size
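Parental KB-3-1 viability, qHTS format: 72 h compound exposure, 37 °C; CellTiter-Glo; media-only wells and DMSO plates as controls; concentration-effect fits on corrected data.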
HT1080 IDH1KD tx: toxicity to HT-1080 IDH1 knockdown cells (counter line); HT-1080 IDH1 knockdown viability, ATP luminescence, 48 h; Potency, µM (titrated, usually from 46.1 µM), for the others: top-dose activity, negative = toxicity, hits mostly cytotoxic; actives 2% (n = 360,000); AID 686971;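 also: potency is read from the fitted curve at half-maximal effect; 0% = DMSO wells and -100% = cell-free medium wells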
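IDH1KD HT-1080 cells, 750/well, RPMI + 5% FBS; compound pinned after 2 h settling; 48 h, 37 °C; CellTiter-Glo luminescence; % activity normalised to DMSO and no-cell wells; curves fitted, classed by r2 and efficacy.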
* marks the source's active call; other numbers are inactive results; i = inactive; ? = inconclusive; / = no result shown; ! = not confirmed by another sample. An excerpt weighted towards active compounds, which were near 8.8% of everything screened. Unless noted, calls follow the shape of the dose curve; as a rule, active = well fitted curve in the direction sought with a large enough effect; inconclusive = small, poorly fitted or top-dose-only effect, or another doubt; inactive = no such curve, though single readings can be large; an effect the other way counts as inactive or inconclusive. Unless noted, % is scaled to controls: 0 for no effect and ±100 for the full control effect.

SMILES	IL1B secr inh	KB-V1 cytotox	HT1080NT lethal	KB-3-1 tox	HT1080 IDH1KD tx
CN1CCN(c2nc(-c3ccc(Cl)cc3)nc3ccccc23)CC1	-89*	i	-9%	i	4%
CCOc1ccc(CN(C)c2ccc(S(=O)(=O)N3CCN(C)CC3)cc2[N+](=O)[O-])cc1OC	-15	2.3µM*	-2%	7.3µM*	-26%
Cc1noc(C)c1CSc1nc2ccccc2c(=O)n1-c1ccc(F)cc1F	-12	21µM*	?	7.3µM*	16µM*
CCc1ccccc1NC(=O)C1=C(C)C(=O)OC12CCCCCC2	/	i	/	i	/
COc1ccc(C(=O)NCCc2cc3ccc(C)c(C)c3[nH]c2=O)cc1OC	1	i	-1%	i	4%
CCN1C(=O)S/C(=C/c2ccsc2)C1=O	-26	i	4%	i	-1%
CCC(/C=C1\Sc2ccc(OC)cc2N1CC)=C\c1sc2ccc(OC)cc2[n+]1CCCS(=O)(=O)[O-]	?	i	-11%	?	-7%
Cc1ccccc1NC(=O)CN1C(=O)NC2(CCCCCCC2)C1=O	4	?	-8%	i	-4%
O=C(COc1cccnc1[N+](=O)[O-])Nc1ccccc1Sc1ccccc1	0	13µM*	-3%	i	0%
COc1ccc([N+](=O)[O-])cc1NC(=O)COC(=O)c1ccccc1C(=O)c1ccccc1	-52*	i	-5%	i	-1%
CCOC(=O)C1=C(N)Oc2cc(O)ccc2C1c1ccc(C)cc1 (configuration not stated)	-72*	?	?	i	21µM*
Cc1nn(-c2ccccc2)c(C)c1/C=N/Nc1nc2ccccc2[nH]1	-88*	?	?	?	18µM*
O=C(c1ccc(COc2ccc(Cl)cc2)o1)N1CCN(Cc2ccc3c(c2)OCO3)CC1	-76*	10µM*	-27%	i	-22%
O=C1C=C(Nc2ccccc2O)c2ccccc2C1=O	-90*	21µM*	?	18µM*	?
Cc1ccc(NC(=O)Nc2ccc3c(c2)N(C)C(=O)CS3)cc1C	?	i	-27%	i	-22%
COC(=O)c1ccc(OCC(=O)c2ccc(O)cc2O)cc1	17	23µM*	-3%	?	-19%
OCCN1CCN(c2ncnc3c2c(-c2ccccc2)cn3-c2ccc(Br)cc2)CC1	-83*	?	16µM*	i	23µM*
C[C@H](CO)N1C[C@H](C)[C@@H](CN(C)Cc2ccc(C(=O)O)cc2)Oc2ccc(NS(C)(=O)=O)cc2C1=O	18	i	0%	i	14%
CS(=O)(=O)c1ccc(C(=O)OCC(=O)NC23CC4CC(CC(C4)C2)C3)cc1[N+](=O)[O-]	-107*	i	?	i	-22%
O=C(c1cc(C2CC2)nn1-c1ccccc1)N1CCN(c2ccccn2)CC1	-63*	?	4%	i	-1%
COc1ccc(S(=O)(=O)c2snnc2C)cc1	7	?	5%	i	0%
O=C(CC(=O)Nc1cccc(F)c1)Nc1cccc(F)c1	7	i	-1%	i	-11%
Brc1cccc(-c2nc3c4ccccc4ccn3c2Cc2ccsc2)c1	-5	i	-11%	i	-12%
C=CCN1C(=O)S/C(=C\c2ccc(N3CCOCC3)cc2C)C1=O	-25	i	20%	i	-9%
COCc1nc(-c2ccc(-c3ccccc3)nc2OC)no1	?	?	18%	i	5%
SMILES	IL1B secr inh	KB-V1 cytotox	HT1080NT lethal	KB-3-1 tox	HT1080 IDH1KD tx
O=C(Cn1cnc2c(NCc3ccccc3)ncnc21)NCc1ccccc1	85	7.3µM*	8.2µM*	2.9µM*	6.5µM*
COC(=O)c1ccccc1NC(=O)CSc1ccccc1	?	i	12%	i	8%
O=C(c1ccc(C(F)(F)F)n(Cc2ccc(Cl)cc2)c1=O)N1CCOCC1	-4	i	4%	i	1%
COc1ccc(Nc2nc3c(S(=O)(=O)c4ccccc4)nnn3c3ccsc23)cc1OC	/	i	/	i	/
CCCc1c(-c2ccc(Cl)cc2)ncn1CCc1ccccc1OC	-93*	18µM*	?	?	?
CCOc1ccc(CCNC(=O)Cn2cccc2C(=O)c2ccccc2C)cc1OCC	-2	4.6µM*	9%	i	17%
Cc1cccc2c(=O)cc(C)n(CC(=O)N3CCOCC3)c12	14	i	-1%	i	5%
CCOC(=O)C1(C)CCN1C(=O)c1cccc(C(F)(F)F)c1 (configuration not stated)	29	i	9%	i	11%
CN(C)CCNC(=O)c1ccc(-c2cnn(C)c2)c2ccoc12	11	i	?	i	18%
Cc1ccc(S(=O)(=O)c2cc3ccccc3oc2=Nc2ccc3c(c2)OCCO3)cc1	14	10µM*	-3%	i	7%
CCOc1cc(/C=C(/C#N)c2nc3ccccc3[nH]2)ccc1OCc1ccc(C(=O)O)o1	-20	i	7%	?	9%
COc1ccccc1N1C(=O)C2C(c3ccc(F)cc3)NN(C(=O)c3ccc(C)cc3)C2C1=O (configuration not stated)	20	i	0%	i	6%
Cc1cccc(NC(=O)COC(=O)c2ccc(S(=O)(=O)N3CCCCCC3)cc2)c1	1	16µM*	1%	i	3%
COCCn1c(SCC(=O)Nc2cccc(C)c2C)nc2c(oc3ccccc32)c1=O	/	i	/	i	/
CC1CCCCN1CCNC(=O)c1cc2c(=O)n(C)c3ccccc3c2n1C (configuration not stated)	-55*	i	-11%	i	-12%
O=C(NC1CCCCC1)C(c1ccc2ncccc2c1)N(Cc1ccc2c(c1)OCO2)C(=O)c1cccs1 (configuration not stated)	-69*	?	?	i	?
c1ccc(CCNc2ccc3ncc(-c4cccc5ccccc45)n3n2)nc1	6	13µM*	-25%	i	-8%
Cc1cc(Oc2cccc3c2S(=O)(=O)N(C2CCCC2)CC(COCc2ccccc2)O3)cc(C)c1C (configuration not stated)	28	i	?	i	-1%
